Results filed as inconclusive are left out. Calls of active or inactive are those of the source. Calls follow the shape of the dose curve; as a rule, active = well fitted cell-killing curve with a large enough effect; inconclusive = small, poorly fitted or top-dose-only effect; inactive = no such curve, though single readings can be large or run the other way.
Test: qHTS of pediatric cancer cell lines to identify multiple opportunities for drug repurposing: Primary screen for NB1643 cells (AID 1347099); also: nearly all actives have a fitted effect of over 50% in size
Conditions: NB1643 neuroblastoma viability, CellTiter-Glo luminescence, 48 h; series mostly up to 46 µM
Excerpt: Drug repurposing or repositioning has been offered as a strategy for drug development in oncology programs. This approach has special potential for childhood cancers and other rare or orphan diseases, where the expected return on new drug development has been a disincentive to pharmaceuticals. […] In this project we exploit the poly-pharmacology of drugs to discover new indications via phenotypic screening of a panel of 19 well-characterized cell lines derived from solid tumors seen in children and adolescents. The goal is to identify approved drugs with previously unrecognized anticancer properties that has the potential to reveal new mechanisms and biological processes involved in carcinogenesis or drug resistance. We employed a titration-based paradigm (quantitative high-throughput screening or qHTS), where all compounds were tested at multiple concentrations for their effect on cell viability. Concentration-response curves (CRCs) were derived directly from the primary screen, and both potency and efficacy values were used to identify compounds with robust bioactivity profiles. We screened the NIH Chemical Genomics Center (NCGC) Pharmaceutical Collection (NPC) and Mechanism Interrogation Plate (MIPE) small molecule collections of approved and investigational compounds against these cell lines; and measured metabolically active cells after 48 hours of compound treatment as a proxy for cell viability. […] Assay Submitter: Nathalia J. Martinez, National Center for Advancing Translational Sciences, National Institutes of Health, Rockville, MD, USA; email: natalia.martinez@nih.gov Shen, M et al. Quantitative high-throughput phenotypic screening of pediatric cancer cell lines identifies multiple opportunities for drug repurposing. Oncotarget 2017 Dec 19;9(4):4758-4772. PMID 29435139.
The cells were obtained from University of North Carolina (UNC), Pediatric Preclinical Testing Program (PPT), and Coriell Institute (CI). qHTS cell viability assay: Cells were assayed in growth media at a density of 500-1,000 cells/well. Five microliters of cells were dispensed into 1,536-well, white, solid-bottom, TC-treated plates (Greiner Bio One) using a multidrop dispenser and incubated at 37 degrees C, 5% CO2, under a humidified atmosphere for 5 hours. Twenty-three nanoliters of compounds and controls (neutral control DMSO or positive control bortezomib at final concentration of 2.3 µM) were subsequently transferred by Kalypsys pintool. For primary screens, the MIPE collection was tested at 11-point dilutions (final concentrations range from 0.78 nM to 46 µM) and the NPC collection at 8-point dilutions (final concentrations range from 0.59 nM to 46 µM). Compounds tested in follow-up screens were assayed at 11-point dilutions. Cells were incubated for 48 hours, followed by addition of 3 µL of CellTiter-Glo (Promega). After a 15 min incubation at room temperature, samples were analyzed for luminescence intensity using a ViewLux High-throughput CCD imager equipped with clear filters.
Potency is read from the fitted curve at half-maximal effect.

| SMILES | Potency |
| --- | --- |
| COc1ccc(Cn2ccc3ccc(C(=O)NO)cc32)cc1 | 14.8 µM (active) |
| c1ccc(CNc2nc(N3CCOc4ccccc43)nc3c2CCCC3)cc1 | 23.5 µM (active) |
| COc1ccc(C=CC(=O)Nc2ccccc2C(=O)O)cc1OC | 5.9 µM (active) |
| CC(C)(OCc1nn(Cc2ccccc2)c2ccccc12)C(=O)O | inactive |
| COc1c(C)cnc(Cn2cnc3c(Cl)nc(N)nc32)c1C | 0.264 µM (active) |
| OC(c1cc(C(F)(F)F)nc2c(C(F)(F)F)cccc12)C1CCCCN1 (stereo not given) | inactive |
| O=C(O)C1=CC(O)C(O)[C@H](O)C1 (stereo not given in full) | inactive |
| CCN1CCN(c2ccc(Nc3cc(N(C)C(=O)Nc4c(Cl)c(OC)cc(OC)c4Cl)ncn3)cc2)CC1 | inactive |
| CN1c2ccccc2C(=O)N2CCc3c([nH]c4ccccc34)C21 (stereo not given) | 13.2 µM (active) |
| CN(C)CCOc1cc(-c2cn[nH]c2)ccc1NC(=O)C1COc2ccccc2O1 (stereo not given) | 9.35 µM (active) |
| COc1cc(N2CCN(C)CC2)ccc1Nc1nc(N)c(C(=O)c2c(Cl)cccc2Cl)s1 | 14.8 µM (active) |
| c1cc(OCCN2CCCCC2)cc(-c2n[nH]c3ccc(-c4ncn[nH]4)cc23)c1 | 5.9 µM (active) |
| O=C(NC[C@H](O)CO)c1ccncc1Nc1ccc(I)cc1F | inactive |
| O=C(NCCCCN1CCOCC1)c1cc2ccccc2o1 | inactive |
| O=C(O)C1=CO[C@@H](O[C@@H]2O[C@H](CO)[C@H](O)[C@H](O)[C@H]2O)[C@@H]2C(CO)=CC[C@H]12 | inactive |
| CN[C@@H]1[C@@H](O)[C@@H](O[C@@H]2[C@@H](O)[C@H](O[C@H]3O[C@H](CN)[C@@H](O)[C@H](O)[C@@H]3O)[C@@H](N)C[C@@H]2NC(=O)[C@@H](O)CN)OC[C@]1(C)O | inactive |
| CCC(=O)NCC[C@@H]1CCc2ccc3c(c21)CCO3 | inactive |
| CC(C)CN(C[C@@H](O)[C@H](Cc1ccccc1)NC(=O)O[C@H]1CO[C@H]2OCC[C@H]21)S(=O)(=O)c1ccc(N)cc1 | 18.7 µM (active) |
| O=C(Nc1ccccc1)Nc1ccc(-c2ccc(C(=O)[C@H]3CCC[C@H]3C(=O)O)cc2)cc1 | inactive |
| COc1ccnc(CS(=O)c2nc3ccc(OC(F)F)cc3[nH]2)c1OC (stereo not given) | inactive |

| SMILES | Potency |
| --- | --- |
| C[C@]12CCC3=C4CCC(=O)C=C4CC[C@@H]3[C@H]1CC[C@@]2(O)CC#N | inactive |
| O=C1CN2Cc3c(ccc(Cl)c3Cl)N=C2N1 | inactive |
| C[C@@H]1CC=CC=CC=CC=C[C@@H](O[C@@H]2O[C@H](C)[C@@H](O)[C@H](N)[C@H]2O)C[C@@H]2O[C@](O)(C[C@@H](O)C[C@@H]3O[C@@H]3C=CC(=O)O1)C[C@H](O)[C@@H]2C(=O)O | inactive |
| CCN1CCC(n2cc(CNc3cc(Cl)c4ncc(C#N)c(Nc5ccc(F)c(Cl)c5)c4c3)nn2)CC1 | 18.7 µM (active) |
| CCC(=C(CC)c1ccc(O)cc1)c1ccc(O)cc1 | 9.35 µM (active) |
| OCCn1cc(-c2ccc3c(c2)CCC3=NO)c(-c2ccncc2)n1 | 11.8 µM (active) |
| CC(O)=C(C#N)C(=O)Nc1ccc(C(F)(F)F)cc1 | 23.5 µM (active) |
| NC(=O)c1ccc(N(C(N)=O)c2c(F)cccc2F)nc1-c1ccc(F)cc1F | inactive |
| CC(C)(C)c1nc(-c2cccc(NS(=O)(=O)c3c(F)cccc3F)c2F)c(-c2ccnc(N)n2)s1 | 18.7 µM (active) |
| C[C@@H]1[C@H](O)[C@@H](C)C=CC=CC=CC=CC=CC=CC=C[C@H](O[C@@H]2O[C@H](C)[C@H](O)[C@H](N)[C@@H]2O)C[C@@H]2O[C@](O)(C[C@@H](O)C[C@@H](O)[C@H](O)CC[C@@H](O)C[C@@H](O)CC(=O)O[C@H]1C)C[C@H](O)[C@@H]2C(=O)O | 0.166 µM (active) |
| Cc1cn([C@@H]2C[C@@H](O)[C@H](CO)O2)c(=O)[nH]c1=O | inactive |
| COc1ccc(-c2cc3nccn3c(Nc3ncccc3C(N)=O)n2)cc1OC | 2.35 µM (active) |
| CCCCOCCOc1nc(-c2ccc(C(=O)O)c(F)c2)sc1C | inactive |
| Cc1nn(Cc2ccccc2Cl)c(C)c1CN(C)CC(O)COc1ccc(Cl)cc1 (stereo not given) | 14.8 µM (active) |
| CC1(COc2ccc3c(c2)ncn3-c2ccc3cccc(N4CCC(N)CC4)c3n2)COC1 | inactive |
| Cc1[nH]c(C=C2C(=O)Nc3ccc(S(=O)(=O)N(C)c4cccc(Cl)c4)cc32)c(C)c1C(=O)N1CCN(C)CC1 | 18.7 µM (active) |
| Oc1ccc(C=Cc2cc(O)cc(O)c2)cc1 | 20.9 µM (active) |
| COc1nccc(-c2c(-c3ccc(F)cc3)ncn2C2CCC(O)CC2)n1 (stereo not given) | inactive |
| CNC(=O)c1cc(Oc2ccc(NC(=O)Nc3ccc(Cl)c(C(F)(F)F)c3)c(F)c2)ccn1 | 13.2 µM (active) |
| CN(C)CCOc1ccc(-c2nc(-c3ccc4c(c3)CCC4=NO)c(-c3ccncc3)[nH]2)cc1 | 20.9 µM (active) |
